Screens: PubChem, National Center for Advancing Translational Sciences (NCATS)
Only some compounds are listed: those with a hit (about 6.6% of all), similar ones and a draw of the others.
MCF10A rereplic – induces DNA re-replication in MCF 10a normal breast cells | MCF 10A DNA re-replication, Hoechst nuclear intensity, 48 h | Potency, µM (doses to about 46.1 µM), for the others: top-dose activity, positive = re-replication, usual class: activators | actives 2.9% (n = 350,000) | AID 624296; note: % of control where 0% means no effect; nearly all actives have a fitted effect of over 50% in size
KB-3-1 cytotox – kills parental KB-3-1 adenocarcinoma cells | AID 1347075 | KB-3-1 viability, CellTiter-Glo ATP luminescence, 72 h | Potency, µM (series often up to 46.1 µM), hits mostly cytotoxic | actives 1.4% (n = 400,000); note: % is set by controls: 0 for no effect and ±100 for the full control effect; nearly all actives have a fitted effect of over 60% in size
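Screening of KB-3-1 cells (DMEM, 10% FBS, phenol-red free) ran from lowest to highest compound concentration; after 72 h at 37 °C viability was read luminescently and curves fitted.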
SW480 rerep – DNA re-replication induction in SW480 cells; SW480 DNA re-replication, Hoechst DNA content imaging, 48 h; Potency, µM (highest dose often 46.1 µM), for the others: at the top dose re-replication activation, actives largely listed as activators; actives 1.8% (n = 340,000); AID 624297; note: % of control where 0% means no effect; nearly all actives have a fitted effect of over 55% in size
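Quantitative HTS format with DMSO vehicle controls; 48 hr drug incubation at 37 C, then 40 min Hoechst staining and scanning imager measurement at 405 nm excitation.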
KB-V1 cytotox – kills drug-selected multidrug resistant KB-V1 cells; KB-V1 MDR cells viability, CellTiter-Glo, 72 h; Potency, µM (doses to about 46.1 µM), hits mostly cytotoxic; actives 3.4% (n = 400,000); AID 1347076; note: % is set by controls: 0 for no effect and ±100 for the full control effect; nearly all actives have a fitted effect of over 60% in size
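Cells of the MDR subline KB-V1 are plated, dosed with compound at multiple concentrations, and incubated 72 h at 37 degrees C; CellTiter-Glo is then added and luminescence read after 10 min.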
TSG101-PTAP inh – blocks PTAP/TSG101 interaction to inhibit HIV-1 budding; 340,000 tested, under 10 active; Fluorescence polarization, FITC-PTAP peptide / Tsg101 binding; Potency, µM (highest dose often 115 µM), for inactives: top-dose activity change, negative = inhibition, actives largely listed as inhibitors; Q99816; AID 493005; active = well fitted inhibition curve with a large enough effect in the main read-out, with a control signal flat, not every such curve was filed as active; inconclusive = small, poorly fitted or top-dose-only effect, or effect the other way, or a change in a side signal; inactive = no such curve, though single readings can be large or run the other way; note: % of control where 0% means no effect
Target sequence (Q99816 whole entry, looked up): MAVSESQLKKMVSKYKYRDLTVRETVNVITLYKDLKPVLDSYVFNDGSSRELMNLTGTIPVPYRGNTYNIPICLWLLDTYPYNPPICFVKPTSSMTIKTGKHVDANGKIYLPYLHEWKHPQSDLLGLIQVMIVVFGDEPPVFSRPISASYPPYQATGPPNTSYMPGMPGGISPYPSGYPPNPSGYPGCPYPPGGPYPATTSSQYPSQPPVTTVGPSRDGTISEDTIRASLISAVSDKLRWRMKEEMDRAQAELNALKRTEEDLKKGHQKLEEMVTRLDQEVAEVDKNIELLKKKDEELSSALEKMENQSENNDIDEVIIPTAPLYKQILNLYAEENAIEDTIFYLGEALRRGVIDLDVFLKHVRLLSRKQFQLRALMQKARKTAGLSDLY
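Tsg101 binding domain (10 uM final) was mixed with compound and a FITC-labeled PTAP peptide (50 nM final) in HEPES pH 7.5 buffer with NaCl, Tween 20, EDTA and TCEP; fluorescence polarization was read after 20 min at r.t.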
RGS4 inh – blocks human RGS4-accelerated GTP hydrolysis. P49798. Transcreener GDP fluorescence polarization, RGS4-accelerated GTP hydrolysis. Potency, µM (series often up to 114 µM), for the others: at the top dose activity change, negative = inhibition, usual class: inhibitors. actives 0.039% (n = 390,000). AID 504845; note: % is set by controls: 0 for no effect and ±100 for the full control effect; nearly all actives have a fitted effect of over 75% in size
Target sequence (P49798 whole entry, looked up): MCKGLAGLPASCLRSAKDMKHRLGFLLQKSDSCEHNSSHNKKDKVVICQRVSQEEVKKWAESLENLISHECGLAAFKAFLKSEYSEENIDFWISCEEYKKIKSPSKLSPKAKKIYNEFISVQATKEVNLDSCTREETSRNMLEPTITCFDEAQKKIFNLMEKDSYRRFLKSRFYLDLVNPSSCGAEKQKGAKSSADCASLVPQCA
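MLSMR compounds (23 nl, pin-transferred) preincubated 10 min at room temperature with a 500nM (2x) first reagent, then RGS4 at 900nM (2x) plus Transcreener GDP mix added; fluorescence polarization (620/688 nm) read before and after 90 min at 30 °C.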
Active calls of the source: *; ! = not active in a repeat; [ ] = another dose, or the depositor's remark. Unless noted, calls come from the whole dose curve; as a rule, active = well fitted curve in the direction sought with a large enough effect; inconclusive = small, poorly fitted or top-dose-only effect, or another doubt; inactive = no such curve, though single readings can be large; an effect the other way counts as inactive or inconclusive. Potency is the fitted concentration of half-maximal effect.

For CCn1ccc2cc(S(=O)(=O)N3CCC(C(=O)NCCOC)CC3)ccc21 the results were KB-3-1 cytotox inactive, KB-V1 cytotox inconclusive and RGS4 inh -4.3%.
CC(C)C(NC(=O)c1ccccc1)C(=O)N1CCN(C/C=C/c2ccccc2)CC1 (stereo unspecified) was read as MCF10A rereplic 5.4%, KB-3-1 cytotox inactive, SW480 rerep -17.8%, KB-V1 cytotox inactive, TSG101-PTAP inh -8.1% and RGS4 inh 14.4%.
Cc1sc2ncnc(N3CCN(S(=O)(=O)c4ccc(Br)cc4)CC3)c2c1C was read as MCF10A rereplic 3.3%, KB-3-1 cytotox inconclusive, SW480 rerep -8.2%, KB-V1 cytotox inconclusive and RGS4 inh -11.0%.
`COc1cccc(C(=O)Nc2ccc3nc(SCC(=O)N4CCOCC4)sc3c2)c1` gave RGS4 inh -5.4%.
`COc1ccc(OC)c(NC(=O)Cn2cc(C(=O)c3cccs3)c3ccccc32)c1` gave RGS4 inh -7.1%.
For COC(=O)[C@]12CCCCC=C1N(CCc1ccc(OC)c(OC)c1)C(=O)[C@H](CC(=O)NCc1cccc(C(F)(F)F)c1)C2 the results were KB-3-1 cytotox inconclusive and KB-V1 cytotox 14.6µM*.
O=S1(=O)c2ccccc2N(Cc2ccccc2F)c2ccccc21 was read as KB-3-1 cytotox inactive, KB-V1 cytotox inactive and RGS4 inh 23.4%.
Screening Cc1cc(=O)[nH]c2c1c(C)nn2C1CCCCC1 returned MCF10A rereplic 6.51µM*, KB-3-1 cytotox inactive, SW480 rerep 8.2µM*, KB-V1 cytotox inactive, TSG101-PTAP inh 0.2% and RGS4 inh -6.6%.
For Cc1ccc(C(c2nnnn2C2CCCC2)N2CCc3ccccc32)cc1 (stereo unspecified) the results were MCF10A rereplic inconclusive, KB-3-1 cytotox inactive, SW480 rerep -8.3%, KB-V1 cytotox 20.6µM*, TSG101-PTAP inh -3.4% and RGS4 inh 18.2%.
O=C(Cn1cc(S(=O)(=O)Cc2ccc(F)cc2)c2ccccc21)NCCc1ccccc1 was read as KB-3-1 cytotox inactive, KB-V1 cytotox inactive and RGS4 inh 9.7%.
For COc1ccccc1OC(C)C(=O)N1CCC(c2nc3ccccc3s2)CC1 (stereo unspecified) the results were KB-3-1 cytotox 14.6µM*, KB-V1 cytotox inconclusive and RGS4 inh -14.5%.
CCOc1ccc2ccccc2c1/C=N/NC(=O)c1cc(C)[nH]n1 was read as MCF10A rereplic -5.9%, KB-3-1 cytotox inactive, SW480 rerep -31.0%, KB-V1 cytotox inconclusive, TSG101-PTAP inh 0.2% and RGS4 inh 6.3%.
`CCc1ccccc1OCC(=O)NC1CCCC1` gave MCF10A rereplic 1.5%, KB-3-1 cytotox inactive, SW480 rerep -6.7%, KB-V1 cytotox 13µM*, TSG101-PTAP inh 0.0% and RGS4 inh inconclusive.
For Cc1cccc(C(=O)N2CCc3cc(CNC(=O)c4ccc(Br)o4)ccc32)c1 the results were RGS4 inh -21.7%.
Screening NC(=O)c1cc(N2C(=O)C=CC2=O)ccc1Cl returned MCF10A rereplic 18.4µM*, KB-3-1 cytotox inactive, SW480 rerep inconclusive, KB-V1 cytotox inactive and RGS4 inh inconclusive.
COC(=O)Cn1c(C(=O)N2CCCC2)cc2c1C[C@H]1CN(C(=O)c3ccccc3)[C@@](Cc3ccc(OC)cc3)(C(=O)OC)[C@@H]21 was read as KB-3-1 cytotox inactive and KB-V1 cytotox inconclusive.
O=C(O)c1ccc(C2Nc3ccccc3-c3nnc(SCc4ccc(Cl)cc4)nc3O2)cc1 (stereo unspecified) was read as RGS4 inh -2.0%.
COCC(C)n1c(-c2ccc3c(c2)NC(=O)CO3)csc1=Nc1ccc(OC(F)F)cc1 (stereo unspecified) was read as MCF10A rereplic 3.26µM*, KB-3-1 cytotox 9.2µM*!, SW480 rerep inconclusive, KB-V1 cytotox inconclusive, TSG101-PTAP inh -8.9% and RGS4 inh 16.6%.
For CC1CCN(C2=NC(=O)/C(=C/c3ccccc3F)S2)CC1 the results were MCF10A rereplic inconclusive, KB-3-1 cytotox inactive, SW480 rerep -2.5%, KB-V1 cytotox inactive, TSG101-PTAP inh 0.8% and RGS4 inh 11.3%.
CC1=CC(C)(C)N2C(=O)C(=Nc3ccc(O)cc3)c3cccc1c32 was read as MCF10A rereplic 25.6%, KB-3-1 cytotox inconclusive, SW480 rerep inconclusive, KB-V1 cytotox inactive, TSG101-PTAP inh -7.0% and RGS4 inh -2.4%[11.4 µM].
`O=C(NC(=S)N1CCN(c2ccc(C(F)(F)F)cc2[N+](=O)[O-])CC1)c1cccs1` gave MCF10A rereplic inconclusive, KB-3-1 cytotox inactive, SW480 rerep 12.1%, KB-V1 cytotox 14.6µM*, TSG101-PTAP inh -3.8% and RGS4 inh -48.5%.
`CCOc1c2c(c(-c3ccc4c(c3)OCO4)c3cc(OC)c(OC)cc13)C(=O)OC2` gave KB-3-1 cytotox 1.3µM*, KB-V1 cytotox inconclusive and RGS4 inh -10.4%.
COC(=O)c1cccc(/C=N/NC(N)=S)c1O was read as MCF10A rereplic 24.1%, KB-3-1 cytotox inconclusive, SW480 rerep inconclusive, KB-V1 cytotox 14.6µM*, TSG101-PTAP inh -3.3% and RGS4 inh -15.4%.
Screening Cc1ccc(S(=O)(=O)N2CCCCC2)cc1NCC(=O)Nc1ccc(Br)cc1F returned KB-3-1 cytotox 3.26µM* and KB-V1 cytotox inconclusive.
O=C(CN1C(=O)/C(=C\c2cccc(Cl)c2)Sc2ccccc21)NCCCN1CCOCC1 was read as MCF10A rereplic 20.6µM*, KB-3-1 cytotox inactive, SW480 rerep inconclusive, KB-V1 cytotox inactive, TSG101-PTAP inh -7.8% and RGS4 inh -9.9%.
Screening O=C(CCCc1nc(-c2ccc(Cl)cc2)no1)NCC1CCCO1 (stereo unspecified) returned MCF10A rereplic 15.9%, KB-3-1 cytotox 10.3µM*, SW480 rerep -16.7%, KB-V1 cytotox 13µM*, TSG101-PTAP inh -3.0% and RGS4 inh -25.6%.
For Cc1cccc(/C=N/NC(=O)c2cc(C3CC3)nc3ccccc23)n1 the results were MCF10A rereplic -0.9%, KB-3-1 cytotox inactive, SW480 rerep -4.8%, KB-V1 cytotox inactive, TSG101-PTAP inh 3.7% and RGS4 inh 17.2%.
